# Tests used:
# Assay in all cases: DAPPL (digital affinity profiling via proximity ligation, sequencing); 10 mM Tris-HCl pH 7.5, 50 mM NaCl, 1 mM DTT, 4% glycerol, room temperature, 30 min; GST-TFs on glutathione beads, 16-mer random dsDNA library, 0.1% formaldehyde crosslink after washing; high values mean tight binding
# [1] = biological target: T1, FLI1 (Homo sapiens, UniProt Q01543 1-452); settings: protein: recombinant; tags: N-terminal GST; dsDNA, one strand shown
# T1 sequence: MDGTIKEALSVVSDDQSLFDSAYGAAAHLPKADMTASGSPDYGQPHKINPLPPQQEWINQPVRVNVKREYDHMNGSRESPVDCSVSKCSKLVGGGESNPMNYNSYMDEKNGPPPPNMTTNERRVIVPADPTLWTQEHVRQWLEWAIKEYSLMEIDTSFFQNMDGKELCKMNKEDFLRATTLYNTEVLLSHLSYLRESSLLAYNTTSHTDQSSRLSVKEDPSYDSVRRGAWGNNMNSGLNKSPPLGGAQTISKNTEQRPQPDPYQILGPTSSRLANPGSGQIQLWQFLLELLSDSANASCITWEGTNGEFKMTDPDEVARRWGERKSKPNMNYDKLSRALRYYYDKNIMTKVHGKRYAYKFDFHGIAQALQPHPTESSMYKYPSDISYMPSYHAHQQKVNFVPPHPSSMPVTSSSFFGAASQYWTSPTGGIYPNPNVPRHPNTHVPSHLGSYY
# In short: (§1)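 The binding signal reported is, for every hexamer, its read frequency for a factor over its read frequency for the tag-only sample. Reads came from pools of yeast-expressed, GST-fused human transcription factors on glutathione beads, barcoded with DNA and mixed with that sample, which were incubated with 200 nmole of a random double-stranded 16-mer DNA library in Tris/NaCl/DTT/glycerol buffer at room temperature for 30 min. After washing, the pools were crosslinked with 0.1% formaldehyde, proximity-ligated with BsaI/T4 ligase for 1 h at 37 °C, PCR-amplified and sequenced on an Illumina NextSeq500.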
# [2] = biological target: T2, ELK1 (Homo sapiens, UniProt P19419 1-428); settings: protein: recombinant; tags: N-terminal GST; dsDNA, one strand shown
# T2 sequence: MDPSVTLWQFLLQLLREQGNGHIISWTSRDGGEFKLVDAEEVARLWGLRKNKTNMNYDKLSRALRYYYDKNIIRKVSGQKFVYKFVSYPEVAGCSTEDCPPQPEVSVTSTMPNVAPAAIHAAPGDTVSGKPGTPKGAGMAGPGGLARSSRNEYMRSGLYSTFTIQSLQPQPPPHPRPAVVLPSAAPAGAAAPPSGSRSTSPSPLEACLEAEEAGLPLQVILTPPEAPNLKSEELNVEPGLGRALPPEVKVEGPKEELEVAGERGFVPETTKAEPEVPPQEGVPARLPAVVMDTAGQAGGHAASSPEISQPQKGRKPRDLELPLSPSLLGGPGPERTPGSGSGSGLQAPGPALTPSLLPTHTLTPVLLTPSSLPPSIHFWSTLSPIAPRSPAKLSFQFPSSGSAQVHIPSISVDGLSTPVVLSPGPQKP
# In short: as §1
# [3] = biological target: T3, GABPA (Homo sapiens, UniProt Q06546 1-454); settings: protein: recombinant; tags: N-terminal GST; dsDNA, one strand shown
# T3 sequence: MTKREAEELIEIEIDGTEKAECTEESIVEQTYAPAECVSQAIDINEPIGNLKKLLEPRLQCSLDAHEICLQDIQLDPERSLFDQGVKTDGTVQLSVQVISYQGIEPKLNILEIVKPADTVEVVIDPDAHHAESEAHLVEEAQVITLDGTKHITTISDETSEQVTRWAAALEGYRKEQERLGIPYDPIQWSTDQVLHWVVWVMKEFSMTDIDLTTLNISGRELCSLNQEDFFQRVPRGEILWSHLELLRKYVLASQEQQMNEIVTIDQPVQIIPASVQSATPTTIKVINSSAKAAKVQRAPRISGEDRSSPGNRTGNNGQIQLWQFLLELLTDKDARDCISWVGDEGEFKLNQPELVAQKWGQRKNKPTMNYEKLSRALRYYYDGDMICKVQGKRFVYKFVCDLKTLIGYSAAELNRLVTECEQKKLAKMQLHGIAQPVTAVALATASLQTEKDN
# In short: as §1
# [4] = biological target: T4, ERG (Homo sapiens, UniProt P11308 1-479); settings: protein: recombinant; tags: N-terminal GST; dsDNA, one strand shown
# T4 sequence: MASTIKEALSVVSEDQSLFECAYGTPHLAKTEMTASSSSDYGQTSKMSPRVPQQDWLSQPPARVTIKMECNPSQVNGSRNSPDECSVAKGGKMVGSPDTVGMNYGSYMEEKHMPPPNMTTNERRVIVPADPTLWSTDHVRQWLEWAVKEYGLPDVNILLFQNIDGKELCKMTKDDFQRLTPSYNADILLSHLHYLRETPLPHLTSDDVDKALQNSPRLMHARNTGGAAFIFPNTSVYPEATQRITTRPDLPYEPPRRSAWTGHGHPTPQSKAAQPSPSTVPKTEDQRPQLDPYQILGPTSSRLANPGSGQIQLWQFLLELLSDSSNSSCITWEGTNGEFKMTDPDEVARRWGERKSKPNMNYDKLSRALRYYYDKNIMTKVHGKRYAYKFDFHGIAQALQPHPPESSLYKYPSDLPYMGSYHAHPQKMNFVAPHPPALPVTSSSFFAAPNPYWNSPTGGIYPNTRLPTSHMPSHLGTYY
# In short: as §1
# [5] = biological target: ELF1 (Homo sapiens, UniProt P32519 1-619); settings: protein: recombinant; tags: N-terminal GST; dsDNA, one strand shown
# ELF1, sequence (P32519 whole entry): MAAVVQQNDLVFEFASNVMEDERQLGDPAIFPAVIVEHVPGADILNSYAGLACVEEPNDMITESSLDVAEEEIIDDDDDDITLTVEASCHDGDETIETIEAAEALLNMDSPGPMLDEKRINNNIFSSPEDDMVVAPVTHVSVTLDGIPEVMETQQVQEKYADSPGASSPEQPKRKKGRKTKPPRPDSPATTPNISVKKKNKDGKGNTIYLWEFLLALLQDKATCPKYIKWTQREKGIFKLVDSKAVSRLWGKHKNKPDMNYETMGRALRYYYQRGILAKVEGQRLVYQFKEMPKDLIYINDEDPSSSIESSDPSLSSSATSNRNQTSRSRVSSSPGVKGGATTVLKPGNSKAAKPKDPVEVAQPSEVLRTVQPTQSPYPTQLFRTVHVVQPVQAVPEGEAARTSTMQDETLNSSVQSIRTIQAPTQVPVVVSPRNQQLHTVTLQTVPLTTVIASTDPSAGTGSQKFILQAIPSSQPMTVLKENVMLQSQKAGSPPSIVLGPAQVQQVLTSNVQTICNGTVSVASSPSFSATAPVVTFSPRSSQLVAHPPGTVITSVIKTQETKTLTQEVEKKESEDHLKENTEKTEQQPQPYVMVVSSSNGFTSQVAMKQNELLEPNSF
# In short: as §1
# [6] = biological target: T5, EHF (Homo sapiens, UniProt Q9NZC4 1-300); settings: protein: recombinant; tags: N-terminal GST; dsDNA, one strand shown
# T5 sequence: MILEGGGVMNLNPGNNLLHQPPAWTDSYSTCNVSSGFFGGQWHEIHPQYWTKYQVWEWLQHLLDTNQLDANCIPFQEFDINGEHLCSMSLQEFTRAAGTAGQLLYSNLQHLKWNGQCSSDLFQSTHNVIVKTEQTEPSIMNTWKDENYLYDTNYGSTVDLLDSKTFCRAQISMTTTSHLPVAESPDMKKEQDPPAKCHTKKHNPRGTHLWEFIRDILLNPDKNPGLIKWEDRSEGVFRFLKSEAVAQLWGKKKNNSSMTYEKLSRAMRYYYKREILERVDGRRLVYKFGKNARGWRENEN
# In short: as §1
# [7] = biological target: SPI1 (Homo sapiens, UniProt P17947 1-270); settings: protein: recombinant; tags: N-terminal GST; dsDNA, one strand shown
# In short: as §1
# [8] = biological target: SPIB (Homo sapiens, UniProt Q01892 1-262); settings: protein: recombinant; tags: N-terminal GST; dsDNA, one strand shown
# SPIB, sequence (Q01892 whole entry): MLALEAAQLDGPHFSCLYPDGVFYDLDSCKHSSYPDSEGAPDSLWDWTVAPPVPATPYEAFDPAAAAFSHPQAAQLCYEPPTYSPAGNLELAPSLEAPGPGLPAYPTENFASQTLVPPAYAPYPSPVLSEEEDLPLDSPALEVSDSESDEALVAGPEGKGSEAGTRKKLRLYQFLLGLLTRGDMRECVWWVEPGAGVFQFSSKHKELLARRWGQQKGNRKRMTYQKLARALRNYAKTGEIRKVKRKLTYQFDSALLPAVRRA
# In short: as §1
# [9] = biological target: T6, ELK3 (Homo sapiens, UniProt P41970 1-407); settings: protein: recombinant; tags: N-terminal GST; dsDNA, one strand shown
# T6 sequence: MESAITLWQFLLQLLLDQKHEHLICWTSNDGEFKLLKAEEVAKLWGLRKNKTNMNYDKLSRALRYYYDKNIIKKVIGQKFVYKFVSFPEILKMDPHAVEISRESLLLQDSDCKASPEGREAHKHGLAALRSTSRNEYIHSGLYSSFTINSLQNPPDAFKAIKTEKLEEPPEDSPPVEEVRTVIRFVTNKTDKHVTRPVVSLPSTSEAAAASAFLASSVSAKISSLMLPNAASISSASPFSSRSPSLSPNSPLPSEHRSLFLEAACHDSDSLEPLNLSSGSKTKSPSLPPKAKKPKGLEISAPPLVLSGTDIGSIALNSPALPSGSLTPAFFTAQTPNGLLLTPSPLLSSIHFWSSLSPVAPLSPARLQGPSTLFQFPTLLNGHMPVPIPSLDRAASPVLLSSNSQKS
# In short: as §1
# [10] = biological target: T7, FEV (Homo sapiens, UniProt Q99581 1-238); settings: protein: recombinant; tags: N-terminal GST; dsDNA, one strand shown
# T7 sequence: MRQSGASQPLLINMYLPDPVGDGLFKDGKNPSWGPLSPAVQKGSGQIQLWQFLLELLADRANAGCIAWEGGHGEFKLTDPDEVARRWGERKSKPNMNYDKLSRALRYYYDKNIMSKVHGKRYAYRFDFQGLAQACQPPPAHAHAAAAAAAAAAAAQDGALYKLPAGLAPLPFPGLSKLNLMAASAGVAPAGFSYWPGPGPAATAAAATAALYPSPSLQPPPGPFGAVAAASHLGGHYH
# In short: as §1
# [11] = biological target: ETV5 (Homo sapiens, UniProt P41161 1-510); settings: protein: recombinant; tags: N-terminal GST; dsDNA, one strand shown
# ETV5, sequence (P41161 whole entry): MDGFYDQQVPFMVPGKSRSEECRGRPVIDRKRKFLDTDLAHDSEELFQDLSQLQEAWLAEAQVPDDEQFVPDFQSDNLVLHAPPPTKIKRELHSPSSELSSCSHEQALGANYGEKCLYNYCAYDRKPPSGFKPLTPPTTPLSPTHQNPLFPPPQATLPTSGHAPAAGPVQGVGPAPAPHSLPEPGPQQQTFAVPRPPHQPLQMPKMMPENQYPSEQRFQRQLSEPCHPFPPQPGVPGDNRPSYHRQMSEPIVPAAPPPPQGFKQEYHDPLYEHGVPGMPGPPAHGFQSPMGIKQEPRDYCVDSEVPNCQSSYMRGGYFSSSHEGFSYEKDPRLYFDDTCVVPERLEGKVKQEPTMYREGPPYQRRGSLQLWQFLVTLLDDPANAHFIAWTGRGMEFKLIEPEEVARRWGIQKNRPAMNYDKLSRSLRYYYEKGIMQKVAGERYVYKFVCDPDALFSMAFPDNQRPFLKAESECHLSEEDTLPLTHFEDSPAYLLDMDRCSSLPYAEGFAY
# In short: as §1
# [12] = biological target: HSF1 (Homo sapiens, UniProt Q00613 1-529); settings: protein: recombinant; tags: N-terminal GST; chain copies: 3; dsDNA, one strand shown
# HSF1, sequence (Q00613 whole entry): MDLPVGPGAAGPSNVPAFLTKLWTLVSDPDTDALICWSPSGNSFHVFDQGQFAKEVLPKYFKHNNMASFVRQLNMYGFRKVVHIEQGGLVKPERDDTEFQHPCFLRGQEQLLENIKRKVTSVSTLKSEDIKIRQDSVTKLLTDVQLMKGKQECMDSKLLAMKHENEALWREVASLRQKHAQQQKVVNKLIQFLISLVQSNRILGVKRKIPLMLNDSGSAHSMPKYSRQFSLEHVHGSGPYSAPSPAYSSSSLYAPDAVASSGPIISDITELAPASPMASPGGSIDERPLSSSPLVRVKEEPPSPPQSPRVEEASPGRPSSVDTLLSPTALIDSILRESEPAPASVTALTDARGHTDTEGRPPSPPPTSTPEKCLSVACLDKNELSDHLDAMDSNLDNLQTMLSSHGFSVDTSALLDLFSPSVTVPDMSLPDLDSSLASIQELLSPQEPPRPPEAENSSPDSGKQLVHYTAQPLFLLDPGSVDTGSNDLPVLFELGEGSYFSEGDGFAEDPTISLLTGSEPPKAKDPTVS
# In short: as §1
# [13] = biological target: T8, SPIC (Homo sapiens, UniProt Q8N5J4 1-248); settings: protein: recombinant; tags: N-terminal GST; dsDNA, one strand shown
# T8 sequence: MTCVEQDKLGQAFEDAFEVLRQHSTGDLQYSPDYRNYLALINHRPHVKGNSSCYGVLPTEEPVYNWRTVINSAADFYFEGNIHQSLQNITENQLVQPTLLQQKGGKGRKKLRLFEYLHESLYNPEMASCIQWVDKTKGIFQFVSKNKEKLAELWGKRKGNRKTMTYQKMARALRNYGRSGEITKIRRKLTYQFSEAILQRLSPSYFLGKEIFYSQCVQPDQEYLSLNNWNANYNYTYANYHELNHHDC
# In short: as §1
# [14] = biological target: ELF4 (Homo sapiens, UniProt Q99607 1-663); settings: protein: recombinant; tags: N-terminal GST; dsDNA, one strand shown
# ELF4, sequence (Q99607 whole entry): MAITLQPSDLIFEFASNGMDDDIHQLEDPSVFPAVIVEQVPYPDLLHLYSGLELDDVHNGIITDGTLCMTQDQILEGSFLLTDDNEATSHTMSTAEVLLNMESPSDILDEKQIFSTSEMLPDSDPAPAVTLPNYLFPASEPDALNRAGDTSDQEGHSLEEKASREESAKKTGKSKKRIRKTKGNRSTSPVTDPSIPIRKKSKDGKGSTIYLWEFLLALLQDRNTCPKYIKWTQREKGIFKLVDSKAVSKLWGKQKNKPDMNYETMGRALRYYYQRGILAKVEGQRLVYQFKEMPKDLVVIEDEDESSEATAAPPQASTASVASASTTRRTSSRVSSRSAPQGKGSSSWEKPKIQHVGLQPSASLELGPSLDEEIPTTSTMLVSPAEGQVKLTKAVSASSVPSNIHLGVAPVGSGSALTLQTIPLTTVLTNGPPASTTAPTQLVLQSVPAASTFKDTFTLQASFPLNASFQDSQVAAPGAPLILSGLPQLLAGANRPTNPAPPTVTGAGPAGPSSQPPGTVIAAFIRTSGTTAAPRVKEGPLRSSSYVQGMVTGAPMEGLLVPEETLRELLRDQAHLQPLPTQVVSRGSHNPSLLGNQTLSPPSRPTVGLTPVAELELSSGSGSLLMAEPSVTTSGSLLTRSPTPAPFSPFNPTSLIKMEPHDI
# In short: as §1
# [15] = biological target: T9, ELK4 (Homo sapiens, UniProt P28324-2 1-405); settings: protein: recombinant; tags: N-terminal GST; dsDNA, one strand shown
# T9 sequence: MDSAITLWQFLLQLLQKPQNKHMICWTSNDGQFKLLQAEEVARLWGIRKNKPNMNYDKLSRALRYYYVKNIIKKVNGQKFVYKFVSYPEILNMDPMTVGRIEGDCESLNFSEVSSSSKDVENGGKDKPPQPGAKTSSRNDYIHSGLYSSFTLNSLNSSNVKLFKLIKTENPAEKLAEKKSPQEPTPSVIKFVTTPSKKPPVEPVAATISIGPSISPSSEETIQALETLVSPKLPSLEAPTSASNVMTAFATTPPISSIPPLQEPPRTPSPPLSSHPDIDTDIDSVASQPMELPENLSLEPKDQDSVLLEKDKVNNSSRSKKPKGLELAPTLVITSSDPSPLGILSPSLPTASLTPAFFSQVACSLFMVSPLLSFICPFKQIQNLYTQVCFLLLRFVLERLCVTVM
# In short: as §1
# [16] = biological target: T10, ETV2 (Homo sapiens, UniProt O00321 1-342); settings: protein: recombinant; tags: N-terminal GST; dsDNA, one strand shown
# T10 sequence: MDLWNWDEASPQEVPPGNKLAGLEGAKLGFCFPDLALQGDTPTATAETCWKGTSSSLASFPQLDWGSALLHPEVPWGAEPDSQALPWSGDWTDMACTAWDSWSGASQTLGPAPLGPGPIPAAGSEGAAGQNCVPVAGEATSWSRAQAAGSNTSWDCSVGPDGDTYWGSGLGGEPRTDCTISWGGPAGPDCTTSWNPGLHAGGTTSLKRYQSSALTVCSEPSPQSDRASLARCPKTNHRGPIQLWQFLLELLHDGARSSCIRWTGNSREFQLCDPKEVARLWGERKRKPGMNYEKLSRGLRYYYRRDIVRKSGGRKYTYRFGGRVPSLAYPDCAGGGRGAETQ
# In short: as §1
# [17] = biological target: T11, ELF3 (Homo sapiens, UniProt P78545 1-371); settings: protein: recombinant; tags: N-terminal GST; dsDNA, one strand shown
# T11 sequence: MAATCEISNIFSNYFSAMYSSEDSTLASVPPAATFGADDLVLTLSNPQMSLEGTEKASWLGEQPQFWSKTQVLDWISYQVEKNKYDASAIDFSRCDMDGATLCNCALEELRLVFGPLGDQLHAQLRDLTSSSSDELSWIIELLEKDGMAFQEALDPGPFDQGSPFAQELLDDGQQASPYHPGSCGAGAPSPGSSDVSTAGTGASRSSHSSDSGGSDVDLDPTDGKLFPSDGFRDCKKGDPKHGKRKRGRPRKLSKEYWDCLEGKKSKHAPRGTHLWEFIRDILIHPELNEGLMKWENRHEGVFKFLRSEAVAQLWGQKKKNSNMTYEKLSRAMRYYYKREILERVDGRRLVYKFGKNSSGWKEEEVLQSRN
# In short: as §1
# [18] = biological target: ETV1 (Homo sapiens, UniProt P50549 1-477); settings: protein: recombinant; tags: N-terminal GST; dsDNA, one strand shown
# ETV1, sequence (P50549 whole entry): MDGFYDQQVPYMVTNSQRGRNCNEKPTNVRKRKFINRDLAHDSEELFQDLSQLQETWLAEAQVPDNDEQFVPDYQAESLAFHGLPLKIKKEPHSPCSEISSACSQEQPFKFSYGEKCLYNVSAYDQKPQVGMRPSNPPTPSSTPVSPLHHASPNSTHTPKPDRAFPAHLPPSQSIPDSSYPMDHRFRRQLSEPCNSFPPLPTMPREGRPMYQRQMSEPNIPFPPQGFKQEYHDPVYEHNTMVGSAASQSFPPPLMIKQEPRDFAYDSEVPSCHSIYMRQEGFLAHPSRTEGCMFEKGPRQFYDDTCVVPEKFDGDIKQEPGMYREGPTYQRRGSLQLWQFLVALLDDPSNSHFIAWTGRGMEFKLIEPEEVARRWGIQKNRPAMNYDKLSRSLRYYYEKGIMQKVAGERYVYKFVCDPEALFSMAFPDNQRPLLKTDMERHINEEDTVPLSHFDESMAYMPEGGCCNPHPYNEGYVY
# In short: as §1
sequence,measurement,setting,value
CACTGG,binding signal,[1],"1.15 fold enrichment (6-mer frequency, TF over GST control)"
same,binding signal,[2],"1.07 fold enrichment (6-mer frequency, TF over GST control)"
same,binding signal,[3],"1.15 fold enrichment (6-mer frequency, TF over GST control)"
same,binding signal,[4],"1.12 fold enrichment (6-mer frequency, TF over GST control)"
same,binding signal,[5],"1.17 fold enrichment (6-mer frequency, TF over GST control)"
same,binding signal,[6],"1.05 fold enrichment (6-mer frequency, TF over GST control)"
same,binding signal,[7],"1.03 fold enrichment (6-mer frequency, TF over GST control)"
same,binding signal,[8],"1.11 fold enrichment (6-mer frequency, TF over GST control)"
same,binding signal,[9],"1.02 fold enrichment (6-mer frequency, TF over GST control)"
same,binding signal,[10],"1.07 fold enrichment (6-mer frequency, TF over GST control)"
same,binding signal,[11],"1.13 fold enrichment (6-mer frequency, TF over GST control)"
same,binding signal,[12],"1.16 fold enrichment (6-mer frequency, TF over GST control)"
same,binding signal,[13],"1.24 fold enrichment (6-mer frequency, TF over GST control)"
same,binding signal,[14],"1.04 fold enrichment (6-mer frequency, TF over GST control)"
same,binding signal,[15],"1.05 fold enrichment (6-mer frequency, TF over GST control)"
same,binding signal,[16],"1.22 fold enrichment (6-mer frequency, TF over GST control)"
same,binding signal,[17],"1.11 fold enrichment (6-mer frequency, TF over GST control)"
same,binding signal,[18],"1.22 fold enrichment (6-mer frequency, TF over GST control)"

# Reference: publication PMC7862700, “An all-to-all approach to the identification of sequence-specific readers for epigenetic DNA modifications on cytosine”
